From PubChem BioAssay
In the library only some 2.9% were active in any assay of this set; here they are far more common.
PfHsp90 set2: reduces growth (ATP signal) of yeast expressing P. falciparum Hsp90; AID 504621; S. cerevisiae expressing PfHsp90, BacTiter-Glo ATP, 48 h; yeast lacking PDR1 and PDR3 efflux regulators; inhibition, % at 9.4 µM; hit rate 0.32% among 310,000;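 active = every replicate shows inhibition above about 80%, whatever the replicate mean, limit read from the data; inconclusive = mean inhibition reaches the set limit but some replicate falls short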
Wnt bcat act: Wnt/beta-catenin pathway activation. Wnt/beta-catenin reporter cell assay, activator, plate reader. activation, % at 9.35 µM. hit rate 1.2% among 300,000; in the data active = activation above about 30%, passing the limit was not always enough; inconclusive = no clear call, values can overlap the other calls
TRPM1 prom inh: reduces MITF-dependent TRPM1 promoter luciferase signal; SK-MEL-5 TRPM1 promoter luciferase, 24 h; inhibition, % at 12.5 µM; hit rate 0.83% among 330,000; AID 488899;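 active = mean inhibition across replicates of 60% or more, whatever share of single replicates reaches that level; inconclusive = some that reach 60%, reason not given; inactive = mean inhibition across replicates below 60%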
Glyco luc inh: N-linked glycosylation inhibition; D54 ERlucT glycosylation luciferase reporter, 24 h; percent of 100 nM tunicamycin response; hit rate 0.23% among 360,000; AID 588692; reporter increase, % at 12.5 µM;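 active = mean luciferase reporter signal, scaled so untreated is 0 and the glycosylation-blocking control 100, at or above a set limit in every replicate; inconclusive = mean reaches the limit but not every replicate does; inactive = mean below the limit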;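 also: luciferase carries N-glycosylation sites so blocking glycosylation raises the light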
NSD2 inh: NSD2 (human) methyltransferase inhibition. O96028. AID 743445. hit rate 0.54% among 310,000. NSD2 peptide methylation, AlphaScreen, 120 min. inhibition, % at 12.5 µM; in the data active = inhibition above about 50%
Target sequence (O96028 whole entry, looked up): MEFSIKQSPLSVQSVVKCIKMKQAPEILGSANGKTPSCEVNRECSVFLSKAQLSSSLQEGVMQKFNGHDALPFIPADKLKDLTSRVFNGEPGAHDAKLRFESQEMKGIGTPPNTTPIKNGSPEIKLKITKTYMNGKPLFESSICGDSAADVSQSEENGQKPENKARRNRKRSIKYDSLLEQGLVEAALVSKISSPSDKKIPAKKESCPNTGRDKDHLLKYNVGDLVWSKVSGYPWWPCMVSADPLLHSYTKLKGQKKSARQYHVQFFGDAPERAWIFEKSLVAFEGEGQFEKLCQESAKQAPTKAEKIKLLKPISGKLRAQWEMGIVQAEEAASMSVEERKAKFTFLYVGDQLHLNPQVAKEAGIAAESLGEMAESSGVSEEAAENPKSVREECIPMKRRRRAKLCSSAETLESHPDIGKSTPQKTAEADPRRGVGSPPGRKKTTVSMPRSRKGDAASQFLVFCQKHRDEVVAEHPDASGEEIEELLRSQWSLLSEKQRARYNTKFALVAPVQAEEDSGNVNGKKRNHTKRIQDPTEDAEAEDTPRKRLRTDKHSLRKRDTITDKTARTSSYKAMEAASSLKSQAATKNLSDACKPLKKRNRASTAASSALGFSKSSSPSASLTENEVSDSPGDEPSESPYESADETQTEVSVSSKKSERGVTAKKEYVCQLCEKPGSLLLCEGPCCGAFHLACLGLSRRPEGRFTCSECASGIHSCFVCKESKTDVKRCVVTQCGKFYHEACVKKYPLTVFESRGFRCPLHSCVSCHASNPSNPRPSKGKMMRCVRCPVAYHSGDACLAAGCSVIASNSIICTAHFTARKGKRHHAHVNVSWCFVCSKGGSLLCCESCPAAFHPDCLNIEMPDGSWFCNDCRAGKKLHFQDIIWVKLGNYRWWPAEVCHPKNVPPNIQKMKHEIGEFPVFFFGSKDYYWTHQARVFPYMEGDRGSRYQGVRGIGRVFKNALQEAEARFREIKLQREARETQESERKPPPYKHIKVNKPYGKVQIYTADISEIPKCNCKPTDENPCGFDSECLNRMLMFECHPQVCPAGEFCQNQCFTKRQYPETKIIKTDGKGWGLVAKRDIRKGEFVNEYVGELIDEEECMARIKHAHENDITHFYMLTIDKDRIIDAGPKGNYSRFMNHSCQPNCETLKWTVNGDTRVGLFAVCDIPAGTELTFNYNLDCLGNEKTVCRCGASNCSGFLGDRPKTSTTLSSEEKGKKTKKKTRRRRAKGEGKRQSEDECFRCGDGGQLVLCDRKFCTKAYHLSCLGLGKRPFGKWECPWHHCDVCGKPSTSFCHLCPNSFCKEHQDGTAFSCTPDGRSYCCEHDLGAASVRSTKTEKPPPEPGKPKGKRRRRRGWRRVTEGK
MITF TRPM1 HTS: increases MITF-driven TRPM1 promoter luciferase signal; SK-MEL-5 TRPM1-promoter luciferase, 24 h; % of positive control, neutral wells = 0; activation, % at 12.5 µM; hit rate 0.75% among 300,000;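 active = mean activation of at least 80% with every replicate also reaching 80%; inconclusive = mean reaches 80% but some replicate falls short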
Hits are given with their value; – = inactive; ? = inconclusive; · = not tested or not shown.

SMILES | PfHsp90 set2 | Wnt bcat act | TRPM1 prom inh | Glyco luc inh | NSD2 inh | MITF TRPM1 HTS
Cc1ccccc1NC(=O)N(C)[C@H]1C[C@H]2c3[nH]c4c(-c5ccccc5)cccc4c3CCN2C(=O)[C@H]1[C@H](C)O | · | – | · | · | · | ·
CCOc1ccc(Br)cc1C(=O)Nc1ccc(C(=O)NCC(C)C)cc1 | – | – | – | 114.9 | – | –
O=C(O)COCC(=O)Nc1cc(C(F)(F)F)cc(C(F)(F)F)c1 | – | – | – | – | – | –
O=C(Nc1cccc(-c2nc3ccccc3[nH]2)c1)c1cccc(NC(=O)c2ccco2)c1 | – | · | 87 | – | – | –
Cc1ccc(-c2csc(NC(=O)c3ccco3)n2)cc1C | – | 41 | – | – | – | ·
O=c1oc2ccccc2cc1-c1nnc(NCc2ccco2)s1 | – | 72.0 | – | – | – | ·
CC(=O)Nc1ccc(C(=O)CSc2cc(C)c3cccc(C)c3n2)cc1 | – | – | – | – | – | –
CC(C)C[C@@H](CSc1ccc(Br)cc1)N1CCN(C)CCC1=O | · | – | – | – | · | 81
CC(C)(C)c1ccc(S(=O)(=O)N2CCC(C(=O)N3CCN(C4CCCCC4)CC3)CC2)cc1 | · | · | · | · | – | ·
CC(=O)N1CCOc2ccc(S(=O)(=O)NC[C@H]3O[C@@H](n4cnc5c(N)ncnc54)[C@H](O)[C@@H]3O)cc21 | – | – | – | – | · | –
C#CCN(C[C@H]1[C@H](OC(=O)Nc2cccs2)[C@H](OC(=O)Nc2cccs2)CN(C(=O)OC(C)C)N1C(=O)OC(C)C)S(=O)(=O)c1ccc(C)cc1 | · | – | · | · | · | ·
CCN1/C(=C/c2cc[n+](C)cc2)C=Cc2cc(C)ccc21 | – | · | 70 | – | – | –
COc1cccc(-c2nnc(SCC(=O)Nc3cccc4ccccc34)n2Cc2ccco2)c1 | · | · | · | · | – | ·
c1csc(-c2nnc(-c3ccc(N4CCOCC4)cc3)o2)c1 | – | · | – | – | – | –
Cc1ccc(/C=C/c2nc3ccccc3[nH]2)o1 | – | 37.6 | – | – | – | –
Cc1cc(C(=O)Nc2ccc(Cl)cc2)c(C)n1Cc1cccs1 | – | – | – | – | – | –
COc1cc(Nc2cccc(-c3ccccc3)n2)cc(OC)c1OC | · | – | · | – | – | ·
CN1CCCCC(NC(=O)c2ccc3ccccc3c2)C1=O (stereo unspecified) | · | – | · | · | · | ·
Fc1ccc(Oc2ccnc(Cl)n2)c(Cl)c1 | · | 44.4 | · | · | – | ·
Cc1ccc(C(=O)c2coc3ccc(O)c(Cl)c23)cc1 | · | 67 | – | – | · | ·
O=C(NCCO)/C(=C\c1cccc([N+](=O)[O-])c1)NC(=O)c1cccs1 | · | – | · | – | – | ·
COc1ccc(Cl)cc1NC(=O)CN(C)C(=O)CSc1ccc2c(c1)OCCO2 | – | – | – | – | – | –
CC(Oc1ccc(Br)cc1)C(=O)Nc1nc(-c2ccccn2)cs1 (stereo unspecified) | · | – | 67 | – | – | –
CCCc1noc(-c2ccc(-c3ccccc3)cc2)n1 | · | 39.4 | – | – | – | ·
COc1cccc(NC(=O)CSc2nc3c(sc4ccccc43)c(=O)n2CCCN2CCCC2)c1 | – | – | 98 | – | – | –
SMILES | PfHsp90 set2 | Wnt bcat act | TRPM1 prom inh | Glyco luc inh | NSD2 inh | MITF TRPM1 HTS
O=C(c1ccccc1)c1coc2ccc(O)c(Cl)c12 | · | – | – | – | – | –
CSc1ccc(CN2CCN(C(=O)c3ccncc3)CC2)cc1 | – | – | – | – | – | –
COC(=O)c1cc2c(c3c4cc(OC)ccc4n(S(=O)(=O)c4ccc(OC)cc4)c13)C(=O)N(Cc1ccccc1OC)C2 | · | – | · | · | – | ·
COc1ccc(OC)c(NC(=O)C2COc3ccccc3O2)c1 (stereo unspecified) | – | · | – | – | – | –
COc1cccc(C(=O)Nc2cccc(SC)c2)c1 | – | – | – | – | – | 80
COC(=O)CCNC(=O)c1ccc2nc(Cc3ccc(OC)cc3)oc2c1 | – | – | – | – | – | –
O=C(COC(=O)c1ccc(O)cc1)Nc1ccc2c(c1)OCCO2 | – | – | – | – | – | –
COc1ccc(C2=CN3CCCCC3CC2=O)cc1OC (stereo unspecified) | – | – | – | – | · | –
O=C(CCNC(=O)c1ccco1)Nc1nc(-c2ccccc2)cs1 | · | – | · | – | – | ·
O=S1(=O)C=C(Sc2nc3cc(Cl)ccc3o2)c2ccccc21 | – | · | 68 | – | · | ·
O=C(CCl)Nc1cccc(S(=O)(=O)NC2=NCCC2)c1 | – | – | – | 60 | – | –
CS(=O)(=O)c1cccc(C(=O)Nc2cccc(-c3nc4ccccc4[nH]3)c2)c1 | – | – | – | – | – | –
COc1ccccc1N1CCN(C(=O)Cn2nc3n(C)c4ccccc4n3c(=O)c2=O)CC1 | · | · | · | · | – | ·
Cc1ccccc1Oc1cc(-n2ncc(Cl)c(Cl)c2=O)ncn1 | 97 | – | 94 | – | – | –
CC(C)(C)c1nn(-c2ccccc2)c2[nH]c(=O)c(CNCc3ccc4c(c3)OCO4)cc12 | – | · | 66 | – | – | –
Cc1nc(/C=C/c2ccccc2)cc(/C=C/c2ccccc2)n1 | – | – | – | – | – | –
Cc1cccc(CCNC(=O)c2ccc3c(c2)ncn3C2CCCCC2)c1 | · | · | · | · | – | ·
CCOc1ccc(N(CC(=O)Nc2c(C)n(C)n(-c3ccccc3)c2=O)S(=O)(=O)c2cc(OC)ccc2OC)cc1 | · | · | · | · | – | ·
Cn1c(/C=C/c2ccccc2)nc2ccccc21 | – | – | – | – | – | –
CN(C)CCNc1cccc2sc3ccc(O)cc3c(=O)c12 | · | – | · | 107 | – | ·
COc1cc(OC)c2c(-c3cccc(-c4ccc(N(C)C)cc4)c3)cc(=O)oc2c1 | – | – | – | – | · | –
N#C/C(=C/c1ccc(-c2ccc(S(N)(=O)=O)cc2)o1)c1nc2ccccc2s1 | – | · | – | – | – | –
Cc1ccc(CC(=O)c2ccc(Cl)cc2)cc1 | – | – | – | – | – | 92
COc1ccc(/C=C2/Sc3ccc(C(=O)NCCN4CCCCCC4)cc3NC2=O)cc1 | – | – | 95 | – | – | –
O=C1Cc2c([nH]c3ccc([N+](=O)[O-])cc23)-c2ccccc2N1 | – | – | – | 88 | · | –
SMILES | PfHsp90 set2 | Wnt bcat act | TRPM1 prom inh | Glyco luc inh | NSD2 inh | MITF TRPM1 HTS
Cc1cc(C(=O)N2CCC(CO)(Cc3cccc(C(F)(F)F)c3)CC2)n[nH]1 | – | – | – | – | – | –
CCN(CC)CCn1c(SCC(=O)NCc2ccco2)nc2c(sc3ccccc32)c1=O | · | 47 | – | – | – | ·
Cc1ccc(S(=O)(=O)CC(CN2CCCCC2)N2CCCCC2)cc1 (stereo unspecified) | – | – | 69.3 | – | – | –
CCCCCCCCCn1c2c(c(=N)c3c1CCC3)CCCC2 | – | · | 92 | – | · | –
O=C(O)c1ccc(N/N=C/c2cccc(C(F)(F)F)c2)cc1 | – | – | – | – | · | 110
COC(=O)CCS(=O)(=O)c1nc(-c2ccccc2)cc(C(F)(F)F)n1 | – | · | 94 | – | – | –
N=c1c2c(n(Cc3ccc(F)cc3)c3c1CCC3)CCCC2 | – | – | – | – | – | –
COc1ccc(-c2cccc(-c3cc(=O)oc4cc(OC)cc(OC)c34)c2)cc1 | – | – | 67.0 | – | · | –
O=C(C1CC(=O)N(c2ccc3c(c2)OCCO3)C1)N1CCN(S(=O)(=O)c2ccccc2F)CC1 (stereo unspecified) | – | – | – | – | – | –
